# Results from PubChem BioAssay (Tox21).
# A number with no mark means an inactive call. Inconclusive results are not listed. Entries that show only a call come without a potency. Active and inactive are the calls of the source. Unless noted, calls come from the whole dose curve.
# What was measured:
# [1] = Nuclear factor erythroid 2-related factor 2/antioxidant responsive element (Nrf2/ARE) small molecule agonists: qHTS cell viability counter screen in human keratinocytes (AID 1919968; active = well fitted curve in the direction sought with a large enough effect in the repeat runs; an effect the other way counts as inactive or inconclusive; note: nearly all actives have a fitted effect of over 55% in size; note: potency is the fitted concentration of half-maximal effect)
# Method in brief: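 In human HaCaT keratinocytes stably expressing an ARE-driven luciferase, compound exposure lasted 23 h at 37 C under 5% CO2. Viable cells are quantified with a protease-based fluorogenic reagent (CellTiter-Fluor) read 1 h after addition.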
# [2] = Nuclear factor erythroid 2-related factor 2/antioxidant responsive element (Nrf2/ARE) small molecule agonists: luciferase reporter gene qHTS assay in human keratinocytes (AID 1919969); note: nearly all actives have a fitted effect of over 35% in size
# [3] = biological target: Gonadotropin-releasing hormone receptor (Homo sapiens) (UniProt P30968); assay: Human gonadotropin-releasing hormone receptor (GnRHR) small molecule agonists, calcium flux assay in GnRHR-HEK293 cells (AID 1920063); note: nearly all actives have a fitted effect of over 35% in size
# Method in brief: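 Intracellular calcium rise is the read-out: engineered human GnRHR HEK293 cells, dye-loaded, are exposed to DMSO-dissolved compounds and fluorescence at Ex/Em 480/540 is tracked for 3 min.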
# [4] = biological target: KiSS-1 receptor (Homo sapiens) (UniProt Q969F8); assay: Human kisspeptin (KISS1R) small molecule agonists, calcium flux assay in KISS1R-HEK293 cells (AID 1920064; active = well fitted curve in the direction sought with a large enough effect in the repeat runs; an effect the other way counts as inactive or inconclusive)
# Method in brief: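 Concentration-response testing used 15 concentrations in triplicate on human KISS1R-expressing HEK293 cells. Calcium-dependent fluorescence (Ex/Em 480/540) was followed kinetically for 3 min after compound transfer.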
# [5] = G protein-coupled receptor (GPCR) small molecule agonists, calcium flux assay: HEK293 wild type cell line counter screen (AID 1920065)
# Method in brief: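 Fluorescence intensity signals activation. After overnight (18 h) culture and a 1 h calcium dye load at 37 C, compounds are added by pin tool and the plate read at 480/540 nm for 3 min in 1 s steps.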
# [6] = p53 small molecule agonists, cell-based qHTS assay with human liver microsomes (AID 1963577);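 note: p53 response element beta-lactamase reporter cells with liver microsomes plus NADPH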
# Method in brief: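 In this qHTS, p53 response-element beta-lactamase cells receive test compound together with a microsome/NADPH activating system (0.5 mg/mL final each) and are incubated 16 h at 37 C before LiveBLAzer fluorescence detection.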
# [7] = p53 small molecule agonists, cell-based qHTS assay with human liver microsomes: qHTS cell viability counter screen (AID 1963579); note: nearly all actives have a fitted effect of over 45% in size; note: potency is the fitted concentration of half-maximal effect
# Method in brief: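 Metabolically activated exposure: compounds, human liver microsomes and NADPH (0.5 mg/mL final apiece) were added to p53RE-bla cells seeded 5 h earlier, left 16 h at 37 C, and then assessed for viability by CellTiter-Glo luminescence.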
# [8] = p53 small molecule agonists, cell-based qHTS assay with rat liver microsomes: qHTS cell viability counter screen (AID 1963580); note: nearly all actives have a fitted effect of over 45% in size
# Method in brief: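 Luminescent ATP readout (CellTiter-Glo, 30 min at room temperature) reports viability of p53RE-bla HCT-116 cells after 16 h at 37 C with test compounds under metabolic activation by rat liver microsomes and NADPH at 0.5 mg/mL final each.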
# [9] = p53 small molecule agonists, cell-based qHTS assay: qHTS cell viability counter screen (AID 1963581); note: nearly all actives have a fitted effect of over 45% in size
# Method in brief: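 Luminescence from CellTiter-Glo, reflecting ATP content, serves as the cytotoxicity measure; it is taken after the 2 h reporter substrate step in HCT-116 p53RE-bla cells dosed for 16 h at 37 C.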
# [10] = cAMP Responsive Elements (CRE) small molecule agonists, cell-based qHTS assay (AID 1963590)
# Method in brief: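 Compound exposure lasted 3 h at 37 C/5% CO2 in CRE-bla HEK 293T cells grown in assay medium with 10% dialyzed FBS and 25 mM HEPES. Reporter signal came from LiveBLAzer B/G FRET substrate, 2 h, room temperature.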
# [11] = cAMP Responsive Elements (CRE) small molecule antagonists, cell-based qHTS assay (AID 1963591; active = well fitted inhibition curve with a large enough effect in the signal ratio in the repeat runs, not every such curve was filed as active; the % refers to the signal ratio)
# Method in brief: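 Stimulation used NKH477 at a final 0.25 uM for 3 h in compound-treated CRE-bla HEK293T cells, seeded 18 h beforehand. Reporter activity was measured with LiveBLAzer B/G FRET substrate after 2 h at room temperature.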
# [12] = biological target: Beta-2 adrenergic receptor (Homo sapiens) (UniProt P07550); assay: Adrenergic beta2 receptor (ADRB2) small molecule antagonists, cell-based qHTS assay (AID 1963592); note: nearly all actives have a fitted effect of over 50% in size; note: potency is the fitted concentration of half-maximal effect; for activity change, negative = inhibition: series mostly up to about 92 µM
# Method in brief: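 Assay format: CHO-ADRB2 cells, 18-20hr seeding at 37C/5% CO2, then compound plus 1nM isoproterenol agonist mix for 0.5hr RT. Homogeneous time-resolved fluorescence cAMP detection after 1hr, expressed as 665/615 nm ratio.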
# [13] = biological target: D(2) dopamine receptor (Homo sapiens) (UniProt P14416); assay: Dopamine D2 receptor (DRD2) small molecule agonists, cell-based qHTS assay (AID 1963594); note: nearly all actives have a fitted effect of over 35% in size
# Method in brief: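 HEK293 cells stably expressing DRD2 were cultured 24 h at 37 C, then given Ro20-1724 (0.1 mM final) and compounds for 10 min at room temperature. NKH477 (200nM) was then added for 30 min. cAMP was read by HTRF.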
# [14] = p53 small molecule agonists, cell-based qHTS assay (AID 1963582; active = well fitted activation curve with a large enough effect in the signal ratio in the repeat runs, not every such curve was filed as active; the % refers to the signal ratio)
# Method in brief: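 After plating, p53RE-bla cells sat 5 h in the incubator; compounds or DMSO vehicle were pinned in; a 16 h incubation at 37 C followed; FRET substrate was added and, 2 h later at RT, fluorescence was measured.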
# [15] = biological target: 5-hydroxytryptamine receptor 2A (Homo sapiens) (UniProt P28223); assay: 5-hydroxytryptamine receptor 2A (HTR2A) small molecule antagonists, cell-based qHTS assay (AID 1963586); note: nearly all actives have a fitted effect of over 45% in size
# Method in brief: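 CHO cells stably expressing human HTR2A were plated for 18 h at 37 C, then loaded with calcium dye for 1 h. Compounds were preincubated 5 min at room temperature before DOI (4 nM solution) was added. Kinetic fluorescence was read for 3 min.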
# [16] = biological target: 5-hydroxytryptamine receptor 2A (Homo sapiens) (UniProt P28223); assay: 5-hydroxytryptamine receptor 2A (HTR2A) small molecule agonists, cell-based qHTS assay (AID 1963587); note: nearly all actives have a fitted effect of over 30% in size
# Method in brief: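 HTR2A-CHO cells, plated 18 h at 37 C/5% CO2, dye-loaded 1 h at 37 C; compounds in DMSO added by pin tool (agonist mode). Intracellular calcium flux read as kinetic fluorescence on FDSS over 2 min at 1 s intervals.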
# [17] = biological target: Muscarinic acetylcholine receptor M1 (Homo sapiens) (UniProt P11229); assay: Cholinergic receptor muscarinic 1 (CHRM1) small molecule antagonists, cell-based qHTS assay (AID 1963588); note: nearly all actives have a fitted effect of over 40% in size
# Method in brief: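 Compounds were tested at 15 concentrations in three independent runs. Dye-loaded CHRM1-CHO cells were exposed 5 min at room temperature before stimulation by acetylcholine added at 50nM. Intracellular calcium was read kinetically on FDSS for 3 min.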
# [18] = biological target: Muscarinic acetylcholine receptor M1 (Homo sapiens) (UniProt P11229); assay: Cholinergic receptor muscarinic 1 (CHRM1) small molecule agonists, cell-based qHTS assay (AID 1963589); note: nearly all actives have a fitted effect of over 35% in size
# Method in brief: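 Fluorescent calcium dye reports M1 activation in stably transfected CHO cells. Compounds, 15 concentrations, added after 1 h dye loading at 37 C; kinetic reading at 1 sec intervals.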
# [19] = biological target: D(2) dopamine receptor (Homo sapiens) (UniProt P14416); assay: Dopamine D2 receptor (DRD2) small molecule antagonists, cell-based qHTS assay (AID 1963595; active = well fitted inhibition curve with a large enough effect in the signal ratio in the repeat runs, with a control signal flat; the % refers to the signal ratio)
# Method in brief: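 Stable D2 receptor HEK293 line, 24 h after seeding. Compound preincubated 10 min, then quinpirole (12 nM) with forskolin analogue NKH477 (200 nM), 30 min, room temperature. Detection by time-resolved FRET of cAMP.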
# [20] = p53 small molecule agonists, cell-based qHTS assay with rat liver microsomes (AID 1963578)
# Method in brief: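 Agonist mode in p53RE-bla reporter cells, with compounds co-incubated 16 h at 37 C alongside 0.5 mg/mL rat liver microsomes and 0.5 mg/mL NADPH (final), followed by a 2 h LiveBLAzer detection step.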
# Sequence of Gonadotropin-releasing hormone receptor (Homo sapiens) (P30968 whole entry, looked up): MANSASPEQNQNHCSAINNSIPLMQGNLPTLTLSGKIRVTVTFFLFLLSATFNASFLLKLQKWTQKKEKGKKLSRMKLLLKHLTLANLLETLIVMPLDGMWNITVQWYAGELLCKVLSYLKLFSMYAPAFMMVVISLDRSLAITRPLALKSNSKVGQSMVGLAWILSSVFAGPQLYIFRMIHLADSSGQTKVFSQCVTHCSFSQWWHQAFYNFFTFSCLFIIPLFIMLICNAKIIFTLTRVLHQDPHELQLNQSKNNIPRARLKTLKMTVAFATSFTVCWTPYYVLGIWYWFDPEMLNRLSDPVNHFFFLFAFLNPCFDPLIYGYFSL
# Sequence of 5-hydroxytryptamine receptor 2A (Homo sapiens) (P28223 whole entry, looked up): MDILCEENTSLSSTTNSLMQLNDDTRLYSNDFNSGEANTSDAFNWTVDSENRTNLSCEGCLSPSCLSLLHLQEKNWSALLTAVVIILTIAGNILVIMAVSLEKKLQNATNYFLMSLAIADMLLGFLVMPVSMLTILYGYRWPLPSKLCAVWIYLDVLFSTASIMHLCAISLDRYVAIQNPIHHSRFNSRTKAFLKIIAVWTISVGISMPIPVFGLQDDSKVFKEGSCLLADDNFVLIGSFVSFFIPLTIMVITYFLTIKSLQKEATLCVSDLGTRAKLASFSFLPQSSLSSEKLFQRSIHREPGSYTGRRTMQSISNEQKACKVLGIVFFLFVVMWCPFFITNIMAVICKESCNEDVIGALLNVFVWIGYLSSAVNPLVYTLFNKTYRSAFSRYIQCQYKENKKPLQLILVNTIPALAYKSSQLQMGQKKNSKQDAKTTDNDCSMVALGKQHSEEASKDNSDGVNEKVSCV
# Sequence of D(2) dopamine receptor (Homo sapiens) (P14416 whole entry, looked up): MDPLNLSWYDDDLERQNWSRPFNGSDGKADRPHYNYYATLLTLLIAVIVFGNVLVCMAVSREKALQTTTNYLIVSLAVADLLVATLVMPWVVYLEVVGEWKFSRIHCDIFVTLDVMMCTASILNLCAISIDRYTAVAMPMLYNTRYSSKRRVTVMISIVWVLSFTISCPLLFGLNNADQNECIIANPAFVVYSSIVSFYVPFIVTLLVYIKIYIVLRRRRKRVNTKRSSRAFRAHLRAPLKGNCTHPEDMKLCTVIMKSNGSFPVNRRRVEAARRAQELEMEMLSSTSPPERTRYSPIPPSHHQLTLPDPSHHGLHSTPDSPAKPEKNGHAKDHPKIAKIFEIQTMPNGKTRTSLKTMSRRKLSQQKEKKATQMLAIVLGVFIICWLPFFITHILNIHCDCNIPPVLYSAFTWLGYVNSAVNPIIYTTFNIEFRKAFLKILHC
# Sequence of Muscarinic acetylcholine receptor M1 (Homo sapiens) (P11229 whole entry, looked up): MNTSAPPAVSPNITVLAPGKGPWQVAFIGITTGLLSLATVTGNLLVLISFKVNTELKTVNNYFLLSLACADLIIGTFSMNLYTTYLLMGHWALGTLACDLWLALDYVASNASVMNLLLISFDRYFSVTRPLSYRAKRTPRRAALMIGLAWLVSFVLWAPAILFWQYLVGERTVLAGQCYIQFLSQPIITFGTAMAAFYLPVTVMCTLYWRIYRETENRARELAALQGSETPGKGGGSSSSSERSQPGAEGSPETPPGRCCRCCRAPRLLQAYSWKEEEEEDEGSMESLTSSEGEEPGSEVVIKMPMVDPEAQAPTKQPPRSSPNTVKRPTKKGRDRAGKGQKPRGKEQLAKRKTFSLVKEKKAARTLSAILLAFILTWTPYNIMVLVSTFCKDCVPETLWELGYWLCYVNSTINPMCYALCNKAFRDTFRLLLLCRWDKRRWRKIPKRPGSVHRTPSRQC
# Sequence of KiSS-1 receptor (Homo sapiens) (Q969F8 whole entry, looked up): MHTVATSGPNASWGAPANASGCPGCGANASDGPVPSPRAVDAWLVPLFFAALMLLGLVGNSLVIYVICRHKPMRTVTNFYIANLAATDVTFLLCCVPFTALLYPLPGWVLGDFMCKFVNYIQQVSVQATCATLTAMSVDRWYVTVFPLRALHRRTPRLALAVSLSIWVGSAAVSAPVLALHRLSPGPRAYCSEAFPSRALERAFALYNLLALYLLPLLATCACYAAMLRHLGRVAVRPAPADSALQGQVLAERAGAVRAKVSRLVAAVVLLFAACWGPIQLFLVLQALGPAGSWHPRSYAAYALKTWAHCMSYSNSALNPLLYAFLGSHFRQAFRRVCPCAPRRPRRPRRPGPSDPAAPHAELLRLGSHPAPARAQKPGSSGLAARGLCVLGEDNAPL
# Sequence of Beta-2 adrenergic receptor (Homo sapiens) (P07550 whole entry, looked up): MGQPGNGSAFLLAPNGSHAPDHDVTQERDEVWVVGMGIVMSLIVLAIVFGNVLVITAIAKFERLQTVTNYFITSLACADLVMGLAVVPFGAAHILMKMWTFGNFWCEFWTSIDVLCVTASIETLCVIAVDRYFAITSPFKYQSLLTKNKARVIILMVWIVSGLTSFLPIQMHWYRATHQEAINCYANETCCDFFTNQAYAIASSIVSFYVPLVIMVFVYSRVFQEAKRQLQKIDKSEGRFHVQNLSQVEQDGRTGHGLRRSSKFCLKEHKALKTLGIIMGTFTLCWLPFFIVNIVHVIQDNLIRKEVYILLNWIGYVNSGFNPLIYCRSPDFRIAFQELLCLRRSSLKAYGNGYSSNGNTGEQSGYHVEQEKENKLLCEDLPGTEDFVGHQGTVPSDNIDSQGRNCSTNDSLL
compound,measurement,setting,value
COc1cc2nc(N3CCN(C(=O)c4ccco4)CC3)nc(N)c2cc1OC,"activity change, negative = cytotoxicity",[1],-15.2% [at 19 µM]
same,"activity, positive = activation",[2],-0.0377% [at 19 µM]
same,activity change,[3],"-0.192% [at 11.8 µM, stronger effect = higher value]"
same,activation,[4],1.31% [at 15.8 µM]
same,activation,[5],0.594% [at 11.8 µM]
same,activation,[6],-0.142% [at 13.5 µM]
same,Potency,[7],0.972 µM (active)
same,"activity change, negative = cytotoxicity",[8],0.442% [at 13.5 µM]
same,"activity change, negative = cytotoxicity",[9],24.1% [at 13.5 µM]
same,activation,[10],-0.578% [at 19 µM]
same,"activity change, negative = inhibition",[11],4.27% [at 18.9 µM]
same,Potency,[12],14.6 µM (active)
same,activation,[13],10.2% [at 19 µM]
COc1cnc(NS(=O)(=O)c2ccc(N)cc2)nc1,Potency,[1],inactive
same,Potency,[2],inactive
same,Potency,[3],inactive
same,outcome,[4],inactive
same,outcome,[5],inactive
same,Potency,[6],inactive
same,Potency,[8],inactive
same,Potency,[14],inactive
same,Potency,[15],inactive
same,Potency,[16],inactive
same,Potency,[17],inactive
same,Potency,[18],inactive
same,Potency,[11],inactive
same,Potency,[12],inactive
same,Potency,[13],inactive
same,Potency,[19],inactive
COc1cc(S(=O)(=O)O)c(C)cc1N=Nc1c(O)ccc2cc(S(=O)(=O)O)ccc12,Potency,[1],24.3 µM (active)
same,Potency,[2],inactive
same,Potency,[3],inactive
same,outcome,[4],inactive
same,outcome,[5],inactive
same,Potency,[6],inactive
same,Potency,[7],inactive
same,Potency,[8],inactive
same,Potency,[14],inactive
same,Potency,[15],inactive
same,Potency,[17],inactive
same,Potency,[18],inactive
same,Potency,[10],inactive
O=C1c2ccccc2C(=O)N1CCl,Potency,[1],inactive
same,Potency,[2],inactive
same,Potency,[3],inactive
same,outcome,[4],inactive
same,outcome,[5],inactive
same,Potency,[6],inactive
same,Potency,[8],inactive
same,Potency,[9],inactive
same,Potency,[14],inactive
same,Potency,[15],inactive
same,Potency,[16],inactive
same,Potency,[17],inactive
same,Potency,[18],inactive
same,Potency,[10],inactive
same,Potency,[12],inactive
same,Potency,[19],inactive
CCCC(C)c1ccccc1O (stereo not given),Potency,[1],inactive
same,Potency,[2],inactive
same,Potency,[3],inactive
same,outcome,[4],inactive
same,outcome,[5],inactive
same,Potency,[20],inactive
same,Potency,[7],inactive
same,Potency,[8],inactive
same,Potency,[9],inactive
same,Potency,[14],inactive
same,Potency,[16],inactive
same,Potency,[17],inactive
same,Potency,[18],inactive
same,Potency,[12],inactive
same,Potency,[13],inactive
same,Potency,[19],inactive
Nc1cccc(S(=O)(=O)O)c1,Potency,[1],inactive
same,Potency,[2],inactive
same,Potency,[3],inactive
same,outcome,[4],inactive
same,outcome,[5],inactive
same,Potency,[20],inactive
same,Potency,[7],inactive
same,Potency,[8],inactive
same,Potency,[9],inactive
same,Potency,[15],inactive
same,Potency,[16],inactive
same,Potency,[17],inactive
same,Potency,[18],inactive
same,Potency,[10],inactive
same,Potency,[11],inactive
same,Potency,[12],inactive
same,Potency,[13],inactive
same,Potency,[19],inactive
CC1(C)CC(OC(=O)CCCCCCCCC(=O)OC2CC(C)(C)NC(C)(C)C2)CC(C)(C)N1,"activity change, negative = cytotoxicity",[1],-0.0002% [at 19 µM]
same,"activity, positive = activation",[2],-1.35% [at 19 µM]
same,activity change,[3],"1.96% [at 11.8 µM, stronger effect = higher value]"
same,activation,[4],3.13% [at 15.8 µM]
same,activation,[5],0.376% [at 11.8 µM]
same,activation,[20],0.45% [at 13.6 µM]
same,Potency,[7],0.884 µM (active)
same,"activity change, negative = cytotoxicity",[8],20.2% [at 13.5 µM]
same,"activity change, negative = cytotoxicity",[9],-0.213% [at 13.5 µM]
same,activation,[14],-3.4% [at 13.5 µM]
same,"activity, negative = inhibition",[15],-5.05% [at 12.7 µM]
same,activation,[16],2.3% [at 15.9 µM]
same,"activity, negative = inhibition",[17],30.1% [at 12.6 µM]
same,activation,[18],-1.98% [at 15.8 µM]
same,activation,[10],1.42% [at 19 µM]
same,"activity change, negative = inhibition",[11],-9.13% [at 18.9 µM]
same,"activity change, negative = inhibition",[12],8.71% [at 19 µM]
same,activation,[13],-4.7% [at 19 µM]
